# High-throughput results from PubChem.
# In the library only some 5.7% were active in any assay of this set; here they are far more common.
# VP16 counter: VP16 counterscreen qHTS for inhibitors of ROR gamma transcriptional activity. actives 3.5% (n = 310,000). AID 2546, 2010. Potency, µM (titrated, usually from 53.6 µM), inactives show top-dose activity, negative = inhibition, most hits filed as inhibitors. Drosophila S2 Gal4-VP16 UAS-luciferase, luminescence, 20 h;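 further: Gal4-VP16 expression switched on by copper sulfate through the metallothionein promoter; nearly all actives have a fitted effect of over 50% in size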
# B2AR arrestin: qHTS assay of beta-arrestin-biased ligands of beta2-adrenergic receptor. Beta-2 adrenergic receptor (Homo sapiens), P07550. beta-arrestin recruitment to beta2AR, cell-based reporter. Potency, µM (top dose mostly 46.1 µM), for inactives: at the highest dose activation, most hits filed as activators. actives 0.02% (n = 330,000);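 further: 0% = DMSO controls and full agonism = EC100 isoproterenol or metaproterenol; nearly all actives have a fitted effect of over 65% in size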
# NPSR antagonist: qHTS Assay for Antagonists of the Neuropeptide S Receptor: cAMP Signal Transduction; AID 1461, 2008; Potency, µM (doses to about 38.3 µM), inactives show top-dose activity change, negative = inhibition, usual class: inhibitors; CHO-NPSR cells, cAMP TR-FRET, antagonist mode; actives 1% (n = 220,000); further: nearly all actives have a fitted effect of over 50% in size
# RORg inh: qHTS for inhibitors of ROR gamma transcriptional activity. Nuclear receptor ROR-gamma (Mus musculus), P51450. Drosophila S2 Gal4-RORgamma UAS-luciferase reporter, 20 h. Potency, µM (series often up to 53.6 µM), without a hit: at the highest dose activity change, negative = inhibition, actives largely listed as inhibitors. actives 5.4% (n = 310,000). AID 2551, 2010; further: nearly all actives have a fitted effect of over 60% in size
# Target sequence (P51450 whole entry, looked up, the tested form may be a part): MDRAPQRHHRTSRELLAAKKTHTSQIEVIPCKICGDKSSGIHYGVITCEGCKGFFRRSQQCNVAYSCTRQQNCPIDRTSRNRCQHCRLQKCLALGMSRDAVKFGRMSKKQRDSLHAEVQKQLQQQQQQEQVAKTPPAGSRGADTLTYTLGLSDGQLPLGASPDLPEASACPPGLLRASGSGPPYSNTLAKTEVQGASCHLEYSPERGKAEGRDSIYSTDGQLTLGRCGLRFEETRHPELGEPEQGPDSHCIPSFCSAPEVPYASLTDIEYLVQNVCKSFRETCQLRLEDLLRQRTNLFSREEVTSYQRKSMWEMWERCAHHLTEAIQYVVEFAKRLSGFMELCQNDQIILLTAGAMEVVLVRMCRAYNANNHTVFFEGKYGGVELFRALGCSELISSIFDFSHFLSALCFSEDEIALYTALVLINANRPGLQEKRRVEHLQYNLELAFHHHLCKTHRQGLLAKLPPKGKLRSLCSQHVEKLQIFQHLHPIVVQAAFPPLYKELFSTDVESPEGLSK
#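 Stable Schneider cell line, Gal4 DNA-binding domain fused to ROR gamma, UAS-luciferase. Cmpd 1 hr RT → CuSO4 700 uM final → 20 hr RT → luciferase reagent 10 min → luminescence.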
# * hit, by the source's call; ? = inconclusive; . = no result given; [ ] = another dose, or the depositor's remark. The call rests on the fitted dose curve; in most records, active means well fitted curve in the direction sought with a large enough effect; inconclusive means small, poorly fitted or top-dose-only effect, or another doubt; inactive means no such curve, though single readings can be large; an effect the other way counts as inactive or inconclusive. Unless noted, on the % scale 0 is the no-effect control and ±100 the full control effect; potency means the concentration at half of the fitted maximal effect.
SMILES,VP16 counter,B2AR arrestin,NPSR antagonist,RORg inh
Cc1ccc(NC(=O)c2ccc([N+](=O)[O-])o2)cc1C,-22%,0%,-6%,7.9µM*
CC(C)N1C(=O)CSC1c1ccc(Br)cc1 (stereo unspecified),23%,0%,4%,-40%
NC(=S)NN=C(c1ccccc1)c1ccccc1,?,?,.,7.1µM*
FC(F)Oc1ccc(NC(=S)NCc2ccccc2)cc1,?,-1%,-7%,13µM*
COc1cccc(Nc2ncc3nc(-c4ccc(F)cc4)c(=O)n(C[C@H]4CCCO4)c3n2)c1,7%,.,.,6%
COc1ccc(C(NC(C)=O)c2cc(Cl)c3cccnc3c2O)cc1OC (stereo unspecified),-25%,0%,-17%,4µM*
C[C@H](NC(=O)/C(C#N)=C/c1ccc(O)c(O)c1)c1ccccc1,?,.,-13%[46.1 µM],?
COc1ccc(-c2cc(C(F)(F)F)nc(S(=O)(=O)CCCC(=O)Nc3cc(C)on3)n2)cc1OC,?,0%,-50%,3.5µM*
COc1cc(NC(=O)COc2ccc(-n3ccnc3)cc2)cc(OC)c1,5%,0%,1%,7%
CCCCCc1cc(=O)oc2c(C(CCN3CCCCC3)c3cc(OC)c(OC)c(OC)c3)c(OC)cc(OC)c12 (stereo unspecified),?,0%,10µM*,?
CCOc1ccccc1Nc1nc2ccccc2n1C(C)C,-6%,0%,-26%,10µM*
S=c1[nH]nc(C2CCCCC2)n1/N=C/c1ccccc1Br,?,0%,.,?
COc1ccc(C(=O)C(c2ccccc2)N2CCOCC2)cc1 (stereo unspecified),5%,0%,-11%[46.1 µM],1%
OC1OC[C@H](O)[C@@H](O)[C@@H]1O (stereo partly specified),0%,.,.,11%
CC(Sc1cccc[n+]1[O-])C(=O)Nc1ccc(Oc2ccccc2)cc1 (stereo unspecified),4%,0%,3%,19%
COc1ccc(C(=O)COc2ccc(F)cc2)c(O)c1,-3%,0%,-20%,5%
CC(/C=N\NC(=O)c1cc(C)oc1C)=C\c1ccccc1,?,0%,-10%,6.3µM*
COc1cccc(C(=O)Nc2nnc(-c3ccc(Cl)cc3)o2)c1,1.6µM*,0%,3%,?
COCCn1c(=O)c(-c2ccccc2)nc2cnc(N3CCN(C)CC3)nc21,-5%,.,.,1%
Cc1ccc(NC(=S)Nc2ccc(S(=O)(=O)Nc3ncccn3)cc2)c(C)c1,-19%,-1%,-22%,13µM*
Cc1cc(C)cc(Oc2ccccc2/C=N\O)c1,11µM*,0%,-10%[46.1 µM],?
CN1CC(c2ccccn2)C2(SC(=S)N(Cc3ccccc3)C2=O)C12C(=O)Nc1ccccc12 (stereo unspecified),?,0%,-30%[46.1 µM],?
COC(Cc1n[nH]c(=S)n1-c1ccccc1)OC,1%,0%,-6%[46.1 µM],-42%
COc1cc(/C=C(\C#N)C(=O)NC(C)C)ccc1OCc1ccc(C(=O)O)cc1,26%,0%,15%,-26%
CN(c1ccccc1)S(=O)(=O)c1ccc(C(=O)Nc2nnc(-c3ccc(F)cc3)o2)cc1,1.6µM*,-1%,-19%[46.1 µM],1µM*
SMILES,VP16 counter,B2AR arrestin,NPSR antagonist,RORg inh
CC(OC(=O)/C=C/c1ccc(Br)cc1)C(=O)N1CCOCC1 (stereo unspecified),.,0%,.,.
Cc1nn(-c2ccccc2)c(N2CCCC2)c1/C=N/NC(=O)c1cc(-c2ccccc2)nc2ccccc12,-19%,2%,-32%,15%
CN(C)c1ccc(C(=O)NNC(=O)c2ccc(Cl)cc2)cc1,-11%,0%,-21%,-2%
Cc1nc2ccccc2n1CCc1nc2c3ccccc3nc(=S)n2[nH]1,10µM*,0%,-16%[46.1 µM],3.5µM*
Cc1ccc2[nH]c(C(=O)Nc3ccc(F)cc3)cc2c1,16%,0%,.,10µM*
O=C1CCN(CCc2ccccc2)CCN1C(CSc1ccc(Br)cc1)c1ccccc1 (stereo unspecified),24%,.,.,4%
COC(=O)c1ccc(C(=O)Nc2ccc3nc(-c4cccnc4)[nH]c3c2)cc1,-9%,0%,-3%[46.1 µM],30%
COc1ccc2[nH]c(=O)c3c(c2c1)OC(C)(C)C=C3,25µM*,-1%,1%[46.1 µM],-12%
COC(=O)c1ccc(C(=O)OC)c(NC(=S)N2CC(C)CC(C)C2)c1 (stereo unspecified),14%,0%,-9%,11µM*
Cc1cc(C)c(S(=O)(=O)N2CCCCC2CCNC(=O)C(=O)NCc2ccccn2)c(C)c1 (stereo unspecified),.,0%,.,.
Cc1ccc(/C=N/N=C2/NC(=O)C(CC(=O)Nc3ccccc3)S2)o1 (stereo unspecified),-5%[10 µM],0%,1%,11µM*
COc1cccc(-c2c(C#N)c(SC)nc3cc(C)nn23)c1,-18%,0%,1%[7.67 µM],1%
Cc1cc(OCCCC(=O)Nc2cccc(-n3cnnn3)c2)ccc1Cl,-3%,0%,.,?
CC(=O)Nc1ccc(S(=O)(=O)Oc2ccc(C(=S)N3CCC(O)CC3)cc2)cc1,35µM*,-5%,6%,?
Cc1ccc(S(=O)(=O)N2[C@@H](c3ccc(Br)cc3)C(C(=O)O)=CC[C@H]2c2ccc3c(c2)OCO3)cc1,.,-1%,.,.
COc1cc(/C(O)=C(\C#N)c2nc3ccccc3[nH]2)cc(OC)c1OC,?,-1%,.,11µM*
CCOc1ccc(/C=C2\SC(=S)N(CCC(=O)O)C2=O)cc1,-3%,0%,-25%,1.1µM*
CC(C)(C)C(=O)NC1CC2CCCC(C1)N2C(=O)Nc1ccccc1Cl (stereo unspecified),-14%,0%,.,10%
O=C(NNc1nc2cc3c(cc2s1)OCCO3)c1ccc(F)cc1,?,0%,2%,2.8µM*
Cn1cc(/C=N/NC(=O)c2ccc(C#N)cc2F)c2ccccc21,?,-1%,-3%,5µM*
Cc1nn(C)c(C)c1CN(C)S(=O)(=O)c1ccc2ccccc2c1,5µM*,0%,-18%[46.1 µM],?
COc1ccc(NC(=S)N/N=C/c2ccc(F)cc2)cc1OC,2.5µM*,?,-25%,0.63µM*
O=C(Nc1ccc2ccccc2c1)[C@H]1C[C@@H]1[C@H](NP(=O)(c1ccccc1)c1ccccc1)c1ccccc1,-6%,.,.,-4%
COCCCNC(=O)C(=O)N/N=C/c1cc2c(cc1Br)OCO2,-19%,0%,-8%,10%
COc1ccc(C2/C=C\CN(Cc3ccccc3)C(C)C(=O)N2Cc2ccc(F)cc2)cc1 (stereo unspecified),-3%,.,.,?
CC(C)(C)c1ccc(C(=O)NC(=S)NCC2CCCO2)cc1 (stereo unspecified),5.6µM*,-1%,-17%[46.1 µM],2.2µM*
O=C(CCn1nnnc1CN1CCOCC1)N1CCC(c2cccc(Cl)c2)C1 (stereo unspecified),6%,0%,.,-28%
COc1ccc(NC(=O)COC(=O)CCc2nc3ccccc3c(=O)[nH]2)c(OC)c1,.,-1%,.,.
O=C(Nc1ccc2c(c1)OCO2)C1CC(c2ccccc2O)=NO1 (stereo unspecified),?,-1%,.,1.6µM*
C=CCn1c(Sc2ncc([N+](=O)[O-])s2)n[nH]c1=O,4µM*,0%,?,4.5µM*
